Measured values as given in PubChem BioAssay (NCI).
The panel holds about 83,000 compounds, 20% with a hit somewhere; the sample as a whole holds those more often.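 For each line, cells grew in 96-well plates with the test compound present at a single concentration for 48 hours.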 A number with no mark means an inactive call. Activity calls are given as the source filed them. How the source made its calls: active means growth percent below 10; inactive means the rest.

What was measured:
Experiment in all cases: NCI-60 one-dose screen, 48 h (100 = growth as untreated, 0 = no growth, -100 = all killed)
NCI-H23 lung = settings: 10 µM unless noted
NCI-H226 lung = settings: 10 µM unless noted
NCI-H322M lung = settings: 10 µM unless noted
HOP-62 NSCLC = settings: 10 µM unless noted
NCI-H460 lung = settings: 10 µM unless noted
HOP-92 NSCLC = settings: 10 µM unless noted
A549/ATCC NSCLC = settings: 10 µM unless noted
786-0 renal = settings: 10 µM unless noted
COLO 205 colon = settings: 10 µM unless noted
NCI-H522 lung = settings: 10 µM

SMILES	growth (NCI-H23 lung)	growth (NCI-H226 lung)	growth (NCI-H322M lung)	growth (HOP-62 NSCLC)	growth (NCI-H460 lung)	growth (HOP-92 NSCLC)	growth (A549/ATCC NSCLC)	growth (786-0 renal)	growth (COLO 205 colon)	growth (NCI-H522 lung)
COc1cc(/C=C/C(=O)C(C(=O)/C=C/c2ccc(OC(=O)CCNC34CC5CC(CC(C5)C3)C4)c(OC)c2)C(=O)CCNC23CC4CC(CC(C4)C2)C3)ccc1OC(=O)CCNC12CC3CC(CC(C3)C1)C2 (configuration not stated)	32.2%	31.4%	51.6%	29.8%	7.93% (active)	44.6%	29.1%	-53.3% (active)	17.7%	
COc1ccc(OC)c2c1CCC1(C2)NC(=O)NC1=O (configuration not stated)	106%	102%	107%	95.2%	107%	69.3%	98.9%	113%	98.9%	
COP(=O)(OC)C(c1ccc(O)cc1)(c1ccc(O)cc1)c1ccc(O)cc1	114%	99.7%	103%	83.3%	113%	79.3%	99.9%	82.4%	123%	
C/C(=C\CCc1ccsc1)CC/C=C(\C)CCCN1CCSCC1	89.6%	91.3%	78.3%	99%	76.9%	73.3%	67.5%	102%	85.6%	
CC1C(=O)NC2=Nc3ccccc3C(=O)NN21 (configuration not stated)	97.2%	92.9%	97.2%	87.8%	104%	94.9%		97.9%	104%	97.5%
CCCCCc1c(C)[nH]c(/C=C2\N=C(c3ccc[nH]3)C=C2Oc2ccc(Cl)cc2)c1C	-46.3% [100 µM] (active)	11.9% [100 µM]	20.5% [100 µM]	-6.67% [100 µM] (active)	2.82% [100 µM] (active)	-10.7% [100 µM] (active)	-51.5% [100 µM] (active)	-18.2% [100 µM] (active)	-85.5% [100 µM] (active)	
CCOC(=O)C1=CCC(n2cc(C)c(=O)[nH]c2=O)O1 (configuration not stated)	102%	89.5%	101%	104%	114%	65%	96.7%	105%	90.1%	
COc1ccc(C(=O)/C=C/c2ccc(C)cc2)cc1OC	78.3%	74.4%	74.6%	79%	80.9%	52.5%	36.3%	85.3%	82.8%	
Cc1ccc(C2=NNC(c3sc(Cl)nc3Cl)C2)cc1 (configuration not stated)	91%	84.7%	83.2%	107%	104%	115%		106%	99.8%	18.1%
Cc1cc(Cl)ccc1Nc1nc(C(F)(F)F)ccc1C(=O)N/N=C/c1ccc(Cl)cc1	5.4% (active)	7.79% (active)	-1.86% (active)	-61.2% (active)	-5.33% (active)	-24.1% (active)		-45% (active)	-18.7% (active)	-17.6% (active)
O=C(Nc1ccccc1)P(=O)(O)c1ccccc1	94%	91.2%	119%	94.3%	105%	78.1%		110%	114%	102%
C[C@H]1O[C@@H](O[C@H]2[C@@H](O)C[C@H](O[C@H]3[C@@H](O)C[C@H](O[C@H]4CC[C@]5(C)C6CC[C@]7(C)[C@@H](C8=CC(=O)OC8)CC[C@]7(O)C6CC[C@@H]5C4)O[C@@H]3C)O[C@@H]2C)C[C@H](O)[C@@H]1O (some centres not stated)	-47.5% (active)	-100% (active)	-84.9% (active)	-100% (active)	-97.3% (active)	-29.3% (active)		-93.4% (active)	-92.6% (active)	-65% (active)
COc1ccc(/C=C2\CCc3ccccc3C2=O)cc1	90.3%	103%	98.1%	85.8%	102%	84.2%	77.4%	91.5%	106%	
O=C(N/N=C/c1ccc(Cl)cc1Cl)c1ccccc1Nc1cccc(C(F)(F)F)c1	70.5%	50%	86.2%	57.9%	104%	-0.368% (active)		74.9%	109%	67%
CCOc1cc(/C=C/C(=O)CC(=O)/C=C/c2ccc(OC(=O)CNCCN(CC)CC)c(OCC)c2)ccc1OC(=O)CNCCN(CC)CC	-35.6% (active)	-41.3% (active)	-0.873% (active)	-32.1% (active)	-27.3% (active)	-3.28% (active)	12.4%	-91.6% (active)	-51.3% (active)	
Cc1n(Cc2ccc3ccccc3c2)c2ccccc2[n+]1Cc1ccc2ccccc2c1	-29.5% (active)	-9.12% (active)	9.37% (active)	-62% (active)	-73.9% (active)	-68.2% (active)	8.96% (active)	-92.8% (active)	-77.1% (active)	
O=C(c1ccccc1)C(CN1CCCCC1)c1ccccc1 (configuration not stated)	91.4%	91.6%	88.3%	68.2%	68.7%	-12.2% (active)	79.9%	1.38% (active)	10.1%	
COC(=O)c1c(NC(=O)CSc2nnnn2-c2ccc(OC)cc2)sc(C)c1C	76.7%	79.4%	100%	99.3%	106%	75.1%		107%	105%	91.1%
Cc1cccc2nnc(-c3ccccc3)n12	104%	106%	104%	125%	108%	105%	94.4%	94.8%	118%	
CCOC(=O)OCC(=O)[C@@]1(O)CC[C@H]2[C@@H]3CCC4=CC(=O)CC[C@]4(C)[C@H]3[C@@H](O)C[C@@]21C	111%	70.1%	99.2%	98.5%	102%	72.5%	74.2%	108%	104%	
COc1ccc2c(c1)CC[C@@H]1[C@@H]2CC[C@]2(C)[C@@H](O)C(=O)C[C@@H]12	102%	114%	91.3%	103%	102%	116%	99.6%	106%	102%	
CCOC(=O)C1C(=O)NC(C(=O)OCC)(C(=O)OCC)C1CC (configuration not stated)	112%	97.7%	119%	109%	117%	98%	97.2%	107%	114%	
O=C1OC2(c3ccccc31)c1ccccc1-c1ccccc12	89.6%	95.8%	103%	93.8%	106%	96.9%	72.4%	86.2%	81.7%	
Oc1c(N=Nc2nn[nH]n2)ccc2ccccc12	72.8%	81.4%	57.9%	85.4%	73%	77.1%	77.8%	102%	54%	
ICCC(c1ccccc1)(c1ccccc1)c1ccccc1	65.6%	89.8%	86.4%	55.8%	69.5%	40.6%	59.8%	43.8%	-61.5% (active)	
C(#Cc1ccccc1C#Cc1ccccn1)c1ccc(OCCCCCCOc2ccc(C#Cc3ccccc3C#Cc3ccccn3)cc2)cc1	57.3%	67.3%	67.8%	38.2%	19.9%	9.48% (active)	25.3%	29.3%	120%	
COc1cccc(/C=N/Nc2nc3ccccc3s2)c1OC	101%	83.3%	76%	68.8%	34.5%	74.5%	69.1%	82.1%	71.6%	
COc1cnc2c(c1)C(=O)c1c-2n(CCCN2CCOCC2)c(=O)c2cc(F)ccc12	-15% (active)	-64.5% (active)	8.18% (active)	-23% (active)	-32.9% (active)	-13.5% (active)	-29.2% (active)	-60.1% (active)	-8.99% (active)	
